Shown are actives, neighbours in structure and some others; about 3% of the full set was active somewhere.
LmPK inhibitor: qHTS Assay for Inhibitors of Leishmania Mexicana Pyruvate Kinase (LmPK) | purified LmPK, Kinase-Glo ATP luminescence, 1 h | AID 1721, 2009 | 290,000 tested, 0.37% active | Q27686 | Potency, µM (top dose mostly 57.5 µM), inactives show at the highest dose activity change, negative = inhibition, actives largely listed as inhibitors
Target sequence (Q27686 whole entry, looked up): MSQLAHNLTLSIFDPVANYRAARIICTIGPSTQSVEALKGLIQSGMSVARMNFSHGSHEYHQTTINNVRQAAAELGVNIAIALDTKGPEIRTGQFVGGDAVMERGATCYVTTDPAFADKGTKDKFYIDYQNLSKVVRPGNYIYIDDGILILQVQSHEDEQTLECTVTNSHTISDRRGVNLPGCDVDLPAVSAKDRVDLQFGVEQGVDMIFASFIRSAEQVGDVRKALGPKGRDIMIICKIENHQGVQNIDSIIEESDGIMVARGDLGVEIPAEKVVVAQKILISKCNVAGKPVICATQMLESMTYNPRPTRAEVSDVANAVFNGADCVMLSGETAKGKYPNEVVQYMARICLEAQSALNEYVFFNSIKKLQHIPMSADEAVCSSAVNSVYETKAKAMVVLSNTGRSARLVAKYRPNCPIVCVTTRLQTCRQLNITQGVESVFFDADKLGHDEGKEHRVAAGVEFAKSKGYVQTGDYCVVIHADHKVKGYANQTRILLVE
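Screened at intermediate enzyme activity to detect both inhibitors and activators: LmPK at 0.1 nM, with a 0.5 nM enzyme column as activation reference. PEP 0.5 mM, ADP 0.1 mM; ATP detected by luminescence after 1 h.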
TbPYK inhibitor: qHTS of Trypanosoma Brucei Inhibitors; pyruvate kinase (Trypanosoma brucei), Q57TT1; TbPYK enzyme, Kinase-Glo Plus ATP luminescence, 45 min; Potency, µM (titrated, usually from 76.8 µM), for the others: top-dose activity, negative = inhibition, usual class: inhibitors; 410,000 tested, 0.12% active; also: nearly all actives have a fitted effect of over 50% in size
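T. brucei PYK with substrate was exposed to pin-transferred compounds across a concentration series, then started with 130 uM ADP (final). After 45 min at room temperature, Kinase-Glo Plus luminescence was read, normalized and curve-fitted.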
Sm TGR block: qHTS Assay for the Inhibitors of Schistosoma Mansoni Peroxiredoxins; purified TGR, DTNB reduction, TNB absorbance 405 nm; Potency, µM (highest dose often 114 µM), without a hit: at the top dose activity change, negative = inhibition, hits mostly inhibitors; 360,000 tested, 3% active; Schistosoma mansoni thioredoxin glutathione reductase (TGR), Q962Y6; also: nearly all actives have a fitted effect of over 60% in size
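First, TGR (20 nM dispensed) and NADPH were mixed with compound. Second, a 15 min room-temperature incubation followed. Third, further NADPH and then DTNB were added to start the reaction. Finally, TNB absorbance was monitored kinetically.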
RE007 growth inh: qHTS Assay for Inhibitors of the HIV-1 protein Vpr. S. pombe RE007 Vpr strain, BacTiter-Glo ATP luminescence, 24 h. Potency, µM (titrated, usually from 92.2 µM), for inactives: top-dose activity change, negative = less growth, most hits filed as inhibitors. 360,000 tested, 0.21% active; active = well fitted falling curve with a large enough effect; inconclusive = small, poorly fitted or top-dose-only effect; inactive = no such curve, though single readings can be large or run the other way; also: nearly all actives have a fitted effect of over 50% in size
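Fission yeast strain RE007, carrying one chromosomally integrated HIV-1 vpr copy, was seeded at OD 0.01 in PMG+AL medium with 23 nL pinned compound. After 24 h at 30 °C and 99% humidity, viability was read by BacTiter-Glo luminescence.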
Starred values were filed as active, the others as inactive; [ ] = remark or other dose. Unless noted, calls follow the shape of the dose curve; as a rule, active = well fitted curve in the direction sought with a large enough effect; inconclusive = small, poorly fitted or top-dose-only effect, or another doubt; inactive = no such curve, though single readings can be large; an effect the other way counts as inactive or inconclusive. % is scaled to controls: 0 for no effect and ±100 for the full control effect; potency is read from the fitted curve at half-maximal effect.

Screening C#CCOCCOCCOCCNc1nc(N2CCN(C(=O)CCCCCCCCCCNC(=O)[C@H](CO)n3cc(CCCSC)nn3)CC2)nc(N2CCN(C(=O)CCCCCCCCCCNC(=O)[C@H](CCCCN)n3cc(CCO)nn3)CC2)n1 returned TbPYK inhibitor 2% and RE007 growth inh 8%.
For CCOC(=O)C1(CCc2ccccc2)CCN(C2Cc3ccccc3C2)CC1 the results were LmPK inhibitor 0%, TbPYK inhibitor -7%, Sm TGR block 6% and RE007 growth inh -7%.
COc1ccc(Nc2nc(CC(C)=O)ns2)cc1OC was read as LmPK inhibitor -7%, TbPYK inhibitor -10%, Sm TGR block 13µM* and RE007 growth inh 0%.
`O=C1c2cccc3c([N+](=O)[O-])ccc(c23)C(=O)N1c1ccccn1` gave LmPK inhibitor 8%, TbPYK inhibitor -2%, Sm TGR block 20µM* and RE007 growth inh 28µM*.
Screening NCCCn1c(C(=O)c2cc(Cl)c(N)c(Cl)c2)c2ccc(C(F)(F)F)cc2[n+]1[O-] returned TbPYK inhibitor -10%, Sm TGR block 45µM* and RE007 growth inh 1%.
Screening O=c1[nH]c2cc3c(cc2cc1C(c1nnnn1Cc1ccccc1)N1CCCCCC1)OCCO3 (stereo not drawn) returned LmPK inhibitor 16%, TbPYK inhibitor 4%, Sm TGR block inconclusive and RE007 growth inh -9%.
O=C1C=C(CO)OCC1=O was read as TbPYK inhibitor 2%.
O=C1/C(=C/c2ccco2)SC(=S)N1CC1CCCO1 (stereo not drawn) was read as LmPK inhibitor 6%, TbPYK inhibitor -10%, Sm TGR block 20µM* and RE007 growth inh 9%.
Screening O=C(C1CCCN(S(=O)(=O)c2cccs2)C1)N1CCN(c2cccc(Cl)c2)CC1 (stereo not drawn) returned TbPYK inhibitor 5% and Sm TGR block 13%.
For Cc1nonc1C(=O)N/N=C/c1ccc([N+](=O)[O-])o1 the results were LmPK inhibitor -10%, TbPYK inhibitor -1%, Sm TGR block 45µM* and RE007 growth inh -24%.
`O=C1CCCC2=C1C(Cc1ccccc1)C1=C(CCCC1=O)O2` gave LmPK inhibitor -8%, TbPYK inhibitor -2%, Sm TGR block 10µM* and RE007 growth inh 0%.
COc1ccc2ccccc2c1C(=O)/C=C\c1ccoc1 was read as LmPK inhibitor -2%, TbPYK inhibitor 4%, Sm TGR block 22µM* and RE007 growth inh -20%.
COc1cccc(/C=C/c2[nH]c(=O)[nH]c(=O)c2[N+](=O)[O-])c1O was read as LmPK inhibitor -18%, TbPYK inhibitor 0%, Sm TGR block 35µM* and RE007 growth inh -20%.
Screening CCC(C(=O)Nc1ccc(C)c(Cl)c1)n1c(=O)c(-c2ccccc2NC(C)=O)nc2ccccc21 (stereo not drawn) returned TbPYK inhibitor -5% and Sm TGR block -6%.
For CS(=O)(=O)Nc1cccc(C2=NN(S(=O)(=O)c3ccccc3)C(c3ccco3)C2)c1 (stereo not drawn) the results were LmPK inhibitor -2%, TbPYK inhibitor -28%, Sm TGR block 20µM* and RE007 growth inh 2%.
O=C(CCC(=O)N(c1ccc(F)cc1)C(C(=O)NC1CCCC1)c1ccncc1)Nc1cccnc1 (stereo not drawn) was read as LmPK inhibitor 0%, TbPYK inhibitor 6%, Sm TGR block 0% and RE007 growth inh 4%.
For O=S(=O)(c1ccc(=S)[nH]c1)N1CCOCC1 the results were TbPYK inhibitor 7.9µM*, Sm TGR block -21% and RE007 growth inh -7%.
For CCCCOc1ccc(SCCCN2CCOCC2)cc1 the results were TbPYK inhibitor -4% and RE007 growth inh -10%.
`CC1CCCCN1CCCNC(=O)c1ccc2c(c1)sc1nc(-c3ccc(F)cc3)cn12` (stereo not drawn) gave TbPYK inhibitor 1% and Sm TGR block -3%.
For O=C(CSc1ccc(-c2ccco2)nn1)c1ccccc1 the results were LmPK inhibitor -14%, TbPYK inhibitor inconclusive, Sm TGR block 8.9µM* and RE007 growth inh -29%.
For O=C1CC(N2CCN(c3ccc(F)cc3)CC2)C(=O)N1Cc1ccc(N2CCCC2=O)cc1 (stereo not drawn) the results were LmPK inhibitor 2%, TbPYK inhibitor 4%, Sm TGR block 45µM* and RE007 growth inh 2%.
For COCCCN1C(=O)C(CC(=O)NCCCCc2ccccc2)CC(C(=O)N(C(C)C)C(C)C)=C1C (stereo not drawn) the results were TbPYK inhibitor 2% and RE007 growth inh 6%.
Screening O=S(=O)(c1cnc(Cl)c(Br)c1)N1CCc2ccccc21 returned LmPK inhibitor -1%, TbPYK inhibitor -18%, Sm TGR block 18µM* and RE007 growth inh 21%.
`Cc1ccc2nc(-c3ccc(Cl)c(NC(=O)c4cccc([N+](=O)[O-])c4C)c3)oc2c1` gave TbPYK inhibitor -11% and Sm TGR block -5%.
For O=C(N/N=C/c1ccccn1)c1ccco1 the results were LmPK inhibitor 1%, TbPYK inhibitor 7%, Sm TGR block 9% and RE007 growth inh -16%.
`O=C1OC(c2cccs2)=N/C1=C/c1ccc(-c2cccc(C(=O)O)c2)o1` gave LmPK inhibitor 1%, TbPYK inhibitor -14%, Sm TGR block 22µM* and RE007 growth inh 4%.
For Cc1[nH]c2ccccc2c1C(c1ccccn1)N1CCC(C(N)=O)CC1 (stereo not drawn) the results were LmPK inhibitor 5%, TbPYK inhibitor 89%, Sm TGR block 0.35µM* and RE007 growth inh 2%.
Screening Cc1ccc(S(=O)(=O)CNC(=S)c2cccc(Cl)c2)cc1 returned LmPK inhibitor 2%, TbPYK inhibitor -4%, Sm TGR block 3.5µM* and RE007 growth inh -11%.
`Cc1cc(=S)cc(C)n1CCCO` gave LmPK inhibitor 2%, Sm TGR block 1.8µM* and RE007 growth inh 26%[3.69 µM].
Screening Cc1ccc(OCc2nc(-c3ccc(C(=O)N4CCN(c5cc(Cl)ccc5C)CC4)cc3)oc2C)cc1 returned TbPYK inhibitor -9% and Sm TGR block 6%.
`CCC(C)S(=O)(=O)c1oc(-c2ccc(F)cc2)nc1S(=O)(=O)c1ccc(F)cc1` (stereo not drawn) gave TbPYK inhibitor 4% and Sm TGR block 5.6µM*.
For O=C(Nc1ccc2cn[nH]c2c1)c1c(Cl)cccc1Cl the results were LmPK inhibitor -2%, TbPYK inhibitor inconclusive, Sm TGR block 1% and RE007 growth inh 3%.
Screening CC(OC(=O)c1ccc2ccccc2c1)C(=O)N(C)Cc1ccccc1 (stereo not drawn) returned TbPYK inhibitor 7%, Sm TGR block 0% and RE007 growth inh -5%.
